Reference: the supplement of paper PMC13380429

Key:
[1] = test system: Vero E6 infected with SARS-CoV-2; test: morphology score (similarity to uninfected cells); higher = more like uninfected cells; conditions: 24 h
[2] = test system: Vero E6 infected with SARS-CoV-2; test: SARS-CoV-2 infection rate relative to infected DMSO; higher = more infection, active = 60 or less; conditions: 24 h

Compound: CNC(=O)c1nn(C)c2c1C(C)(C)Cc1cnc(Nc3ccc(N4CCN(C)CC4)cc3)nc1-2 (10 µM)
- morphology score [1]: -0.142
- SARS-CoV-2 infection rate [2]: 112% (inactive)

Compound: CN1Cc2c(C(=O)OC(C)(C)C)ncn2-c2ccsc2C1=O (10 µM)
- morphology score [1]: -0.00637
- SARS-CoV-2 infection rate [2]: 102% (inactive)

Compound: Oc1cccc2cccnc12 [oxyquinoline] (10 µM)
- morphology score [1]: 0.202
- SARS-CoV-2 infection rate [2]: 93.5% (inactive)

Compound: COc1cc(OC)cc(N(CCNC(C)C)c2ccc3ncc(-c4cnn(C)c4)nc3c2)c1 [erdafitinib] (0.833333 µM)
- morphology score [1]: 0.151
- SARS-CoV-2 infection rate [2]: 108% (inactive)

Compound: O=C(O)C1=CCNCC1 [isoguvacine] (10 µM)
- morphology score [1]: 0.0662
- SARS-CoV-2 infection rate [2]: 99.5% (inactive)

Compound: CN1CC[C@@H](NC(=O)Nc2ccc(C#N)cc2)C[C@@H]1c1nc2ccccc2[nH]1 [glasdegib] (10 µM)
- morphology score [1]: 0.066
- SARS-CoV-2 infection rate [2]: 100% (inactive)

Compound: COc1cc2nccc(Oc3ccc(NC(=O)C4(C(=O)Nc5ccc(F)cc5)CC4)cc3)c2cc1OC [cabozantinib] (0.833333 µM)
- morphology score [1]: 0.329
- SARS-CoV-2 infection rate [2]: 97.5% (inactive)

Compound: CCOc1cc(N2CCC(O)CC2)ccc1Nc1ncc2c(n1)N(C)c1ccccc1C(=O)N2C (0.833333 µM)
- morphology score [1]: -0.0631
- SARS-CoV-2 infection rate [2]: 114% (inactive)

Compound: NC(=S)N/N=C/c1ncccc1N [triapine] (0.833333 µM)
- morphology score [1]: 0.051
- SARS-CoV-2 infection rate [2]: 106% (inactive)

Compound: O=C1c2ccccc2C(=O)C1c1ccc(Br)cc1 [bromindione] (10 µM)
- morphology score [1]: 0.204
- SARS-CoV-2 infection rate [2]: 93.5% (inactive)

Compound: NC(=O)C1=CN([C@@H]2O[C@H](COP(=O)(O)OP(=O)(O)OC[C@H]3O[C@@H](n4cnc5c(N)ncnc54)[C@H](O)[C@@H]3O)[C@@H](O)[C@H]2O)C=CC1 [coenzyme-I] (10 µM)
- morphology score [1]: 0.00507
- SARS-CoV-2 infection rate [2]: 103% (inactive)
